{"source": "PubChem BioAssay (NCATS)", "note": "Inconclusive results are not listed. A call without a number means that no potency is given here. Activity calls are given as the source filed them. Calls come from the whole dose curve; as a rule, active = well fitted inhibition curve with a large enough effect; inconclusive = small, poorly fitted or top-dose-only effect; inactive = flat fitted curve, though single readings scatter. Potency is the fitted concentration of half-maximal effect.", "data": [{"molecular_target": "Voltage-gated inwardly rectifying potassium channel KCNH2 (Homo sapiens) (UniProt Q12809)", "sequence (Q12809 whole entry, looked up)": "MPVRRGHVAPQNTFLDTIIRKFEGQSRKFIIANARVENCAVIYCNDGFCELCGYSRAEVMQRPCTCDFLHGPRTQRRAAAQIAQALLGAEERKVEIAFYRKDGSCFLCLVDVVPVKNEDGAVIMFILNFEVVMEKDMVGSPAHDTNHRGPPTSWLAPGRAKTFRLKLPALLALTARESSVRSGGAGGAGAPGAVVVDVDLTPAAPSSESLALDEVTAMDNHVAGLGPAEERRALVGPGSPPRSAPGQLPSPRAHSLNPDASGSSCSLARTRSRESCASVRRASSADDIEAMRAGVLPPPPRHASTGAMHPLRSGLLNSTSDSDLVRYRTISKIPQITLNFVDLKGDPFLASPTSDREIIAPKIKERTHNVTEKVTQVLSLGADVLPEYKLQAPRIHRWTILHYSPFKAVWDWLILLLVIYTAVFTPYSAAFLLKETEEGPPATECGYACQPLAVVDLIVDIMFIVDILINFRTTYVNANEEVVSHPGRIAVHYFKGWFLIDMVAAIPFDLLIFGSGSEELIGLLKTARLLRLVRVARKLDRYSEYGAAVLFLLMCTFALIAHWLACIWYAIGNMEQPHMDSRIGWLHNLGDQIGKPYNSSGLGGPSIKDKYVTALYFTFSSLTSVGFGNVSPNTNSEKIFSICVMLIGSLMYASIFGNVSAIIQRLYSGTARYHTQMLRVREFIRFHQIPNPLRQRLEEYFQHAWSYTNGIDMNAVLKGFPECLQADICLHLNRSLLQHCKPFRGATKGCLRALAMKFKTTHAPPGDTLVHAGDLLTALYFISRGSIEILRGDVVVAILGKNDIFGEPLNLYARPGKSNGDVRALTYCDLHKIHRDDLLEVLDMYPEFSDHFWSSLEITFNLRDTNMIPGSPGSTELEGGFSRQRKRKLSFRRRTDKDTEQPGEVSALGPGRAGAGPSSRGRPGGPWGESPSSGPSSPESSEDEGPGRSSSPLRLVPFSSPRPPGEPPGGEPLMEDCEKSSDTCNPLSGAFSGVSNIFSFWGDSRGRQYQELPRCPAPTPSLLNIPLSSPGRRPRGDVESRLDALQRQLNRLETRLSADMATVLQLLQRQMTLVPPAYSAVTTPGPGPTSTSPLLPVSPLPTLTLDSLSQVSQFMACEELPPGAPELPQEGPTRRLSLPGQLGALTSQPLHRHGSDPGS", "assay": "qHTS Assay for Small Molecule Inhibitors of the Human hERG Channel Activity (AID 588834);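 note: lower thallium flux fluorescence means stronger hERG block; nearly all actives have a fitted effect of over 50% in size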", "conditions": "U2OS BacMam hERG, FluxOR thallium flux fluorescence; series mostly up to 46.1 µM", "outline": "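U2OS cells BacMam-transduced with hERG, 2000 cells/well, compound ~10 min at 37 °C before stimulation buffer. FluxOR thallium flux fluorescence read kinetically on FDSS; decrease indicates block; AC50 from Hill fits.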", "values": [{"smiles": "[S]=[Sb](=[S])[S][Sb](=[S])=[S]", "Potency": "inactive"}, {"smiles": "C=CCN1CC[C@]23c4c5ccc(O)c4O[C@H]2/C(=N/NC(=O)c2ccccc2)CC[C@@]3(O)[C@H]1C5", "Potency": "3.16 µM (active)"}, {"smiles": "CN(C)[C@@H]1C(=O)C(C(N)=O)=C(O)[C@@]2(O)C(=O)C3=C(O)c4c(O)ccc(Cl)c4[C@@](C)(O)[C@H]3C[C@@H]12", "Potency": "inactive"}, {"smiles": "CNC1(c2ccccc2Cl)CCCCC1=O", "note": "(stereo unspecified)", "Potency": "inactive"}, {"smiles": "FC(F)OC(F)(F)C(F)Cl", "note": "(stereo unspecified)", "Potency": "inactive"}, {"smiles": "COc1ccc(OC)c([C@@H](O)[C@H](C)N)c1", "Potency": "inactive"}, {"smiles": "CC(=O)[C@H]1CC[C@H]2[C@@H]3CC[C@@H]4C[C@H](O)CC[C@]4(C)[C@H]3CC[C@]12C", "Potency": "inactive"}, {"smiles": "CCCn1c(C)c(C(=O)c2ccc3ccccc3c2)c2ccccc21", "Potency": "6.31 µM (active)"}, {"smiles": "CC1(C(=O)O)C2CCC(O2)C1(C)C(=O)O", "note": "(stereo unspecified)", "Potency": "inactive"}, {"smiles": "NCC[C@H](O)C(=O)N[C@@H]1C[C@H](N)[C@@H](O[C@H]2O[C@H](CN)[C@@H](O)[C@H](O)[C@H]2N)[C@H](O[C@@H]2O[C@H](CO)[C@@H](O)[C@H]2O)[C@H]1O", "Potency": "inactive"}, {"smiles": "O=C1CC[C@@]2(O)C3Cc4ccc(O)c5c4C2(CCN3CC2CC2)[C@H]1O5", "note": "(stereo partly specified)", "Potency": "11.2 µM (active)"}, {"smiles": "COc1ccc2c(c1)[C@@]13CCCC[C@H]1[C@@H](C2)NCC3", "Potency": "11.2 µM (active)"}, {"smiles": "CCCCC[C@@H](O)C1C(=O)OC(C)[C@H](O)/C=C/C=C/C=C/C=C/C=C(\\C)C(O)C(O)C(O)C[C@H](O)C[C@H](O)C[C@H](O)C[C@H](O)C[C@@H]1O", "note": "(stereo partly specified)", "Potency": "inactive"}, {"smiles": "C[N+]1([O-])[C@@H]2CC[C@H]1CC(OC(=O)C(CO)c1ccccc1)C2", "note": "(stereo partly specified)", "Potency": "inactive"}, {"smiles": "C=CCN1CCC23c4c5ccc(O)c4O[C@H]2C(=O)CC[C@@]3(O)C1C5", "note": "(stereo partly specified)", "Potency": "inactive"}, {"smiles": "Oc1ccc2c3c1O[C@H]1[C@@H](O)CC[C@@]4(O)[C@@H](C2)N(CC2CCC2)CC[C@]314", "Potency": "inactive"}, {"smiles": "Clc1cc(I)cc(Cl)c1NC1=NCCN1", "Potency": "inactive"}, {"smiles": "COc1ccc(OC)c(C(O)C(C)N)c1", "note": "(stereo unspecified)", "Potency": "inactive"}, {"smiles": "C[C@H](Cc1ccc2c(c1)OC(C(=O)O)(C(=O)O)O2)NC[C@H](O)c1cccc(Cl)c1", "Potency": "inactive"}, {"smiles": "N[C@@]1(C(=O)O)CC[C@@H](C(=O)O)C1", "Potency": "inactive"}, {"smiles": "COc1ccc2[nH]c3c(c2c1)CCNC3", "Potency": "inactive"}, {"smiles": "CC(=O)OCC(=O)[C@H]1CC[C@H]2[C@@H]3CC[C@H]4C[C@H](O)CC[C@]4(C)[C@H]3C(=O)C[C@]12C", "Potency": "inactive"}, {"smiles": "CN1CCC(c2c[nH]c3ccc(O)cc23)CC1", "Potency": "2 µM (active)"}, {"smiles": "C/C(=C\\c1csc(C)n1)[C@@H]1C[C@@H]2O[C@]2(C)CCC[C@H](C)[C@H](O)[C@@H](C)C(=O)C(C)(C)[C@@H](O)CC(=O)O1", "Potency": "inactive"}, {"smiles": "CCOc1ccc2c3c1O[C@H]1[C@@H](O)C=C[C@H]4[C@@H](C2)N(C)CC[C@@]341", "Potency": "inactive"}, {"smiles": "CC(C)(O)C1C2OC(=O)C1C1(O)CC3OC34C(=O)OC2C14C", "note": "(stereo unspecified)", "Potency": "inactive"}, {"smiles": "O=C1CN(O)C(c2ccccc2)=c2cc(Cl)ccc2=N1", "Potency": "inactive"}, {"smiles": "CCCC(C)C1(CC)C(=O)NC(=O)NC1=O", "note": "(stereo unspecified)", "Potency": "inactive"}, {"smiles": "COc1ccc2c(c1)/C(=C/c1cnc[nH]1)C(=O)N2", "Potency": "inactive"}, {"smiles": "O=C1CCCCC1CN1CCCCC1", "note": "(stereo unspecified)", "Potency": "inactive"}, {"smiles": "CC(N)Cc1ccc(O)cc1", "note": "(stereo unspecified)", "Potency": "inactive"}, {"smiles": "NC(CCCCCP(=O)(O)O)C(=O)O", "note": "(stereo unspecified)", "Potency": "inactive"}, {"smiles": "CC(N)Cc1c[nH]c2ccc(OCc3cccs3)cc12", "note": "(stereo unspecified)", "Potency": "2.82 µM (active)"}, {"smiles": "Clc1ccc(C(Cn2ccnc2)OCc2csc3c(Cl)cccc23)c(Cl)c1", "note": "(stereo unspecified)", "Potency": "3.98 µM (active)"}, {"smiles": "COc1ccc2c3c1O[C@H]1[C@@H](O)C=C[C@H]4[C@@H](C2)NCC[C@@]341", "Potency": "inactive"}, {"smiles": "C=C[C@H]1CN2CC[C@H]1C[C@@H]2[C@@H](O)c1ccnc2ccccc12", "Potency": "14.1 µM (active)"}]}]}
